# Source: PubChem BioAssay AID2283304 (EPA ToxCast)
# Results filed as inconclusive are left out. Calls of active or inactive are those of the source. Rule for the calls: active = hit-call score of the fitted dose curve at least 0.9, where 1 is the maximum; inconclusive = response in the unintended direction; inactive = score below 0.9.
# Biological target: rat Galanin Receptor, Galr1 (gene 50577) (UniProt Q62805)
# Experiment: NVS_GPCR_rGalanin: NovaScreen (NVS) G Protein-Coupled Receptor Assay for rat Galanin Receptor
# Method: NVS_GPCR_rGalanin is a biochemical, single-readout assay that uses extracted gene-proteins from Rat brain membranes in a tissue-based cell-free assay. Measurements were taken 2 hours after chemical dosing in a 96-well plate.NVS_GPCR_rGalanin is one of one assay component(s) measured or calculated from the NVS_GPCR_rGalanin assay. It is designed to make measurements of radioligand binding, a form of binding reporter, as detected with scintillation counting signals by Filter-based radiodetection technology.Data from the assay component NVS_GPCR_rGalanin was analyzed into 1 assay endpoint. This assay endpoint, NVS_GPCR_rGalanin, was analyzed in the positive analysis fitting direction relative to DMSO as the negative control and baseline of activity. Using a type of binding reporter, loss-of-signal activity can be used to understand changes in the binding as they relate to the gene Galr1. Furthermore, this assay endpoint can be referred to as a primary readout, because the performed assay has only produced 1 assay endpoint. To generalize the intended target to other relatable targets, this assay endpoint is annotated to the gpcr intended target family, where the subfamily is rhodopsin-like receptor.
# Binding assays used specific radioligands (tritiated, iodinated) with non-radioactive competitive displacement ligands in agonist or antagonist protocols (as indicated) and various reference compounds and inhibitors to titrate specific binding to receptors and transporters. Most enzyme assays (CYPs, kinases, phosphatases, proteases, HDACs) used recombinant protein and specific substrates (fluorescence mostly, some colorimetric and radioactive) and inhibitors, followed by a biochemical separation of substrate and product. All assays for the biochemical HTS were initially run in duplicate at a single concentration (10 uM for CYP450 assays and 25 uM for all others). Assay-chemical combinations meeting a pre-defined threshold (e.g., 30% inhibition and other criteria defined below) were then run in singleton concentration-response format with maximum concentration of 20 uM for CYPs and 50 uM for all others. Each assay was run with positive and negative controls, and concurrent controls on every plate. The follow-up (secondary) screen tested active chemical-pairs in concentration series, as well as a few additional assays not tested in the primary screen, some selected negative inactives, and several cases re-run in the concentration series for confirmatory purposes.
# Chain of rat Galanin Receptor, Galr1 (gene 50577) (Q62805 whole entry, looked up): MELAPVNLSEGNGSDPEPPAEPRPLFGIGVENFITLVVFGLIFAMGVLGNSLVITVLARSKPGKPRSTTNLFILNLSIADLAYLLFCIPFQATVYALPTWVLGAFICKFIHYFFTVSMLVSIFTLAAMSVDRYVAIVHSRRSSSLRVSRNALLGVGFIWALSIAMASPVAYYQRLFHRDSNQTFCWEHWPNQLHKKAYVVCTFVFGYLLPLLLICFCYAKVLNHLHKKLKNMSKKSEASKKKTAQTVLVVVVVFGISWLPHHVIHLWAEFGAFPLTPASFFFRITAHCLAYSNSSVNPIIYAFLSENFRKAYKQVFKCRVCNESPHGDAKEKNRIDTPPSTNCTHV
Structure (SMILES),outcome,AC50
CC(C)NCC(O)c1ccc(O)c(O)c1 (stereo unspecified),inactive,
CCCCc1ccc2c(n1)[C@@H](c1ccc(OC)cc1C[C@H](C)C(=O)O)[C@H](C(=O)O)[C@H]2c1ccc2c(c1)OCO2,inactive,
C=CCC1=C(C)C(OC(=O)C2C(C=C(C)C)C2(C)C)CC1=O (stereo unspecified),inactive,
c1ccc2c(c1)-c1cccc3c1c-2cc1ccccc13,inactive,
CC(C)(c1ccccc1)c1ccc(O)c(C(C)(C)c2ccccc2)c1,inactive,
CCCCCCCCCCC,inactive,
Cc1cc(O)ccc1Cl,inactive,
Cc1cccc(C)c1O,inactive,
CCN1CCC2(CC1)COc1cc3c(cc12)N(C(=O)c1ccc(-c2ccc(-c4nnc(C)o4)cc2C)cc1)CC3,inactive,
CCC[CH2][Sn]([Cl])([CH2]CCC)[CH2]CCC,,3.99 µM (active)
CC(C)=CCCC(C)=CC=O,inactive,
CN(C)C(=O)Cl,inactive,
O=c1ccc2ccccc2o1,inactive,
O=C(O)C1C(C(=O)O)C2(Cl)C(Cl)=C(Cl)C1(Cl)C2(Cl)Cl (stereo unspecified),inactive,
CCCCCCCCCCO,inactive,
COS(C)(=O)=O,inactive,
